Sampled rows, rich in hits. Any-hit rate of the full collection: about 5.1%.
JMJD2E inh = blocks human JMJD2E demethylase activity | Potency, µM (doses to about 57.1 µM), for inactives: at the highest dose activity change, negative = inhibition, usual class: inhibitors | actives 1.6% (n = 230,000) | B2RXH2 | JMJD2E catalytic domain, FDH-coupled NADH fluorescence (FDH is formaldehyde dehydrogenase) | AID 2147; active = well fitted inhibition curve with a large enough effect, not every such curve was filed as active; inconclusive = small, poorly fitted or top-dose-only effect, or another doubt; inactive = no such curve, though single readings can be large or run the other way;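 also: potency is read from the fitted curve at half-maximal effect; 0% = wells with enzyme and -100% = buffer wells without enzyme; nearly all actives have a fitted effect of over 50% in size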
Tau ThT inhib = blocks human tau fibril formation measured by thioflavin T; actives 2.1% (n = 270,000); recombinant tau K18 P301L, heparin-induced fibrillization, ThT fluorescence; P10636; AID 1460; Potency, µM (titrated, usually from 57.4 µM), for the others: at the highest dose activity, negative = inhibition, usual class: inhibitors; also: potency is read from the fitted curve at half-maximal effect; nearly all actives have a fitted effect of over 55% in size
Target sequence (P10636 561-689 P618L limits assumed): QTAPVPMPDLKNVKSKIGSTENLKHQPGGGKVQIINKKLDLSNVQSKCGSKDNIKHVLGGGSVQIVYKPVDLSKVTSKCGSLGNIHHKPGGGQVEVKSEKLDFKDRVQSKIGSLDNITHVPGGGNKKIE
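Heparin-induced (20 uM) aggregation of recombinant human K18 P301L tau, 15 uM unlabeled with 0.24 uM labeled, pH 7 acetate buffer, 6 hr at 37 C with compound. Fibrils quantified by 30 uM ThT fluorescence after 1 hr ambient incubation.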
PNC assembly inh = perinucleolar compartment assembly inhibition; PC3M PTB-GFP, PNC prevalence imaging, 16 h; stronger effect = lower value; activity change (PNC), negative = inhibition, % at 10 µM; actives 3.1% (n = 140,000);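 active = readout at or below -70, meaning at least 70% loss of cells showing the perinucleolar compartment, a nuclear body marking cancer cells; inconclusive = readout between -30 and a set limit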;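 also: plate controls were DMSO wells for no effect and camptothecin positive control wells for full effect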
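Read-out is percentage of cells bearing a perinucleolar compartment, from automated 20x imaging of fixed, Hoechst-stained PC3M PTB-GFP cells. Cells were seeded 4 h, then exposed 16 h to compound (23 nl of library stock) in duplicate plates.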
Tau FP inhib = blocks human tau fibril formation measured by polarization. K18 P301L tau heparin fibrillization, Alexa594 FP, 6 h. Potency, µM (series often up to 57.7 µM), inactives show at the top dose activity, negative = inhibition, hits mostly inhibitors. actives 0.39% (n = 280,000). AID 1468; also: potency is read from the fitted curve at half-maximal effect; nearly all actives have a fitted effect of over 55% in size
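Steps: dispense K18 P301L tau (15 uM plus 0.24 uM Alexa 594 tracer, final) in pH 7 sodium acetate; add compound; add heparin (20 uM final); incubate 6 hr, 37 C; add ThT (30 uM final); after 1 hr ambient, read FP.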
NPSR antag = blocks cAMP signaling of the human neuropeptide S receptor; Potency, µM (titrated, usually from 38.3 µM), for the others: top-dose activity change, negative = inhibition, most hits filed as inhibitors; actives 1% (n = 220,000); Q6W5P4; AID 1461; CHO-NPSR cells, cAMP TR-FRET, antagonist mode; also: potency is read from the fitted curve at half-maximal effect; nearly all actives have a fitted effect of over 50% in size
Target sequence (Q6W5P4 whole entry, looked up): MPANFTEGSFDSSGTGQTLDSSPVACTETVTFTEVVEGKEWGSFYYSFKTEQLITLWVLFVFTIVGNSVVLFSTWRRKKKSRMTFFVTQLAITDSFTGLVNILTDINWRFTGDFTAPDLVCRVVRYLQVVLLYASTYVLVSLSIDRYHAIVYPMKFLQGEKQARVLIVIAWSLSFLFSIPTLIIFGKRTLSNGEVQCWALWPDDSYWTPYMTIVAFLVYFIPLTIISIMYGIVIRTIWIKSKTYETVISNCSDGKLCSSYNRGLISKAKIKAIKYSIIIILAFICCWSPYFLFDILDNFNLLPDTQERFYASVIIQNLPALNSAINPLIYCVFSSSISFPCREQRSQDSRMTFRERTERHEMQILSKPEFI
Tau fluor cs = counter-screen for tau fibril formation inhibitors. AID 1463. Potency, µM (titrated, usually from 57.7 µM), inactives show at the highest dose activity change, negative = decrease. actives 0.93% (n = 280,000). tau K18 P301L Alexa594 fluorescence, heparin fibrillization; also: potency is read from the fitted curve at half-maximal effect; nearly all actives have a fitted effect of over 55% in size
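Human tau K18 P301L (15 uM unlabeled, 0.24 uM Alexa 594-labeled) in 100 mM sodium acetate pH 7 with 20 uM heparin, 6 hr at 37 C. ThT 30 uM added, 1 hr ambient; Alexa 594 FP and total fluorescence read at 555/632 nm.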
The depositor's hits bear a star; ? = inconclusive; nt = not tested or not shown; ! = a repeat was not active; [ ] = another dose, or the depositor's remark. Unless noted, calls follow the shape of the dose curve; as a rule, active = well fitted curve in the direction sought with a large enough effect; inconclusive = small, poorly fitted or top-dose-only effect, or another doubt; inactive = no such curve, though single readings can be large; an effect the other way counts as inactive or inconclusive. Unless noted, % is scaled to controls: 0 for no effect and ±100 for the full control effect.

SMILES	JMJD2E inh	Tau ThT inhib	PNC assembly inh	Tau FP inhib	NPSR antag	Tau fluor cs
CN=C(c1ccco1)n1c(=S)nc(-c2ccco2)n(C)c1=S	?	28.2µM*	-16.0	?	-15.1%[46.1 µM]	-21.7%
Cc1ccc(C)c(N=C2CCCN2Cc2ccccc2)c1C#N	0.9%	-16.6%	-118.9*	2.4%	-29.8%	-10.8%
S=C(NCc1cccs1)Nc1cc(Cl)cc(Cl)c1	-7.3%	-1.6%	nt	17.8µM*	?	?
COc1ccc(NC(=O)c2c(NCc3ccc(C)o3)sc3c2CCC(C)C3)cc1 (stereo not given)	nt	25.1µM*	nt	?	nt	?
COc1ccc(-n2c(=O)c3ccc(C(=O)NCc4ccc(C)cc4)cc3n(CC(=O)Nc3ccc(C)cc3)c2=O)cc1	nt	16.2%	nt	?	nt	-6.8%
Cn1c(COc2ccccc2)nnc1SCc1cc(=O)[nH]c2ccccc12	1.7%	4.6%	-107.3*	6.6%	10.7%[46.1 µM]	3.9%
CCc1cccc(CC)c1NC(=O)C1CN(S(=O)(=O)c2ccccc2)CCN1S(=O)(=O)c1ccccc1 (stereo not given)	8.3%	-1.7%	-111.0*	-14.9%	-18.1%[46.1 µM]	-18.1%
COc1ccc(C)cc1NC(=O)C1CCN(S(=O)(=O)c2cc(Br)cc3c2N(C(C)=O)CC3)CC1	nt	-9.7%	nt	-2.2%	nt	-19.3%
COc1cccc(N2CCN(C(=O)C3CCN(S(=O)(=O)c4cn(C)cn4)CC3)CC2)c1	nt	-3.0%	nt	0.7%	nt	-1.2%
Cc1ccc(Cl)cc1N1CCN(C(=O)c2ccc3c(c2)CCN3S(=O)(=O)c2ccccc2)CC1	nt	3.1%	nt	4.5%	nt	-4.1%
COc1ccccc1NC(=S)NNC(=O)c1nn(C)c(C)c1Br	7.94µM*	?	-4.4	-4.5%	1.3%	-16.7%
COc1ccc(/C=N/n2c(-c3ccco3)nc3ccccc3c2=O)cc1	-6.7%	-11.0%	-100.0*	?	1.6%[46.1 µM]	-10.3%
Cc1cccc(C)c1-n1c(C)cc(/C=N\Nc2ccc([N+](=O)[O-])cn2)c1C	2.2%	5.01µM*	3.0	?	-18.1%[46.1 µM]	?
COc1ccccc1C(=O)Nc1ccc(C2=NNC(=O)CC2C)cc1 (stereo not given)	-4.0%	?	-113.8*	2.7%	10.0%	-8.8%
COc1ccc(-c2[nH]c(-c3cc(OC)c4c(c3)OCO4)nc2-c2ccccc2)cc1	?	?	1.7	?	-57.9%	12.6µM*[quencher]
Fc1ccc(Nc2nc(SCc3ccccc3F)nc3ccccc23)cc1	nt	?	nt	7.94µM*	nt	?
CCOc1ccc(S(=O)(=O)N(CC(=O)Nc2ccc3c(c2)OCO3)c2ccccc2)cc1	nt	?	nt	-0.8%	nt	?
Cc1oc2c(c(C)cc3oc(=O)c(CC(=O)NCc4ccc(F)cc4)c(C)c32)c1C	nt	4.1%	nt	0.2%	nt	0.2%
Cc1cncn1CCc1nc2c3ccccc3nc(SCC(=O)Nc3ccccc3F)n2n1	nt	-11.5%	nt	-7.7%	nt	-8.0%
O=C(Nc1cccc(Cl)c1)Nc1nnc(CC2=CCCCC2)s1	-8.0%	11.5%	-22.5	11.2µM*	-6.4%	?
CC(C)CSc1n[nH]c(=S)s1	10µM*	-6.6%	nt	-3.2%	11.1%	-2.4%
COc1ccc2[nH]cc(/C=C/C(=O)c3ccccc3)c2c1	-15.4%	?	nt	11.2%	29.5%	8.91µM*[quencher]
O=C(Nc1c2c(nc3ccccc13)CCCC2)c1ccccc1Cl	1.0%	4.2%	-27.6	6.5%	-1.1%	2.6%
COc1ccc(CNc2cc(NCCCO)c([N+](=O)[O-])c3nonc23)cc1	?	3.2%	nt	5.3%	2.8%	-4.2%
CCOC1=C/C(=C/c2c(N)n3oc(C)cc3nc2=O)C=CC1=O	-15.4%	?	nt	-3.7%	-40.5%	-20.8%
SMILES	JMJD2E inh	Tau ThT inhib	PNC assembly inh	Tau FP inhib	NPSR antag	Tau fluor cs
Cc1ccc(-n2nnnc2SCC(=O)N2CCc3ccccc3C2)cc1	2.2%	-3.2%	-100.0*	-1.1%	-8.2%[46.1 µM]	-4.6%
O=C(NCCc1ccccc1)c1cc(Sc2cccc(Cl)c2)nc2ccccc12	nt	-4.7%	nt	-6.1%	nt	-16.0%
COc1ccccc1NS(=O)(=O)c1cccc(NC(=O)c2[nH]c(C)c(C(C)=O)c2C)c1	-11.7%	9.0%	nt	?	-10.1%	?
COc1ccc2c(c1)C(=O)[C@H](OC(=O)NCc1ccco1)[C@@H](c1ccc(OC)c(Br)c1)O2	-23.8%	-13.8%	nt	1.9%	nt	-7.1%
Cc1ccc(S(=O)(=O)c2cn(CC(=O)Nc3ccc4c(c3)OCO4)c3ccccc3c2=O)cc1C	nt	-11.6%	nt	-15.2%	nt	?
CCCCCCOC(=O)C(C#N)c1nc2ccccc2nc1N1CCCCC1 (stereo not given)	?	-0.8%	-30.0	6.1%	10µM*	16.9%
O=C(Cn1cnc2c(nnn2Cc2ccccc2F)c1=O)N1CCN(c2ccccc2)CC1	0.2%	?	-82.7*	-9.3%	-0.9%	-13.6%
COc1ccc(NC(c2ccc(F)cc2)c2nnc(-c3ccccc3Cl)o2)cc1Cl (stereo not given)	nt	-10.2%	nt	8.5%	nt	?
O=C(NCCSc1c[nH]c2ccccc12)c1ccc(Cl)cc1	nt	?	nt	-2.9%	nt	20µM*[quencher]
O=C(NC1(O)C(=O)c2ccccc2C1=O)c1ccccc1	?	2.82µM*	15.4	?	6.1%[46.1 µM]	-19.3%
CCOCCCNC(=O)c1ccc(-n2c(-c3ccccc3)cc3c2CCCCC3)cc1	nt	12.6%	nt	20µM*	nt	?
Oc1c(/C=N/c2ccccn2)sc2ccccc12	?	5.62µM*	nt	?	?	2.82µM*[fluorescent]
Nc1cc(=O)[nH]c(=S)n1-c1ccccc1	-2.5%	2.0%	9.7	-4.1%	-2.0%[46.1 µM]	-1.4%
COc1ccc(Nc2nc(N)c([N+](=O)[O-])c(N3CCOCC3)n2)cc1	-2.2%	?	nt	10.2%	9.1%[7.67 µM]	?
CN(C(=O)c1ccc2c(=O)n3c(nc2c1)CCCCC3)c1ccccc1Cl	-2.1%	nt	nt	-1.3%[0.0958 µM]	-8.7%	0.2%[0.0958 µM]
COc1ccc2c(c1)-c1nc(/N=C/c3ccc(O)c(OC)c3)sc1CC2	?	31.6µM*	-7.7	?	4.8%	-24.2%
Cc1csc2nc(COC(=O)c3ccc(NC(=O)C(C)Oc4ccccc4)cc3)cc(=O)n12 (stereo not given)	nt	-2.5%	nt	-1.9%	nt	-28.5%
Cc1noc(C)c1CN1C(=O)NC(Cc2ccccc2)(Cc2ccccc2)C1=O	-0.7%	-1.9%	-106.9*	-0.5%	-13.0%[46.1 µM]	-6.4%
COc1cc2cc(CN(Cc3cccs3)C(=S)Nc3cccc(C)c3)c(=O)[nH]c2cc1OC	?	-4.0%	-113.0*	8.2%	-24.4%	4.7%
COC(=O)c1ccccc1NC(=O)CSc1nc(-c2ccco2)cc(C(F)(F)F)n1	?	?	-82.1*	-11.1%	11.8%[46.1 µM]	-28.1%

Bioassay records deposited in PubChem BioAssay by National Center for Advancing Translational Sciences (NCATS).
